The panel holds about 83,000 compounds, 20% with a hit somewhere; the sample as a whole holds those more often.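 For each line, cells grew in 96-well plates with the test compound present at a single concentration for 48 hours.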 Values without a mark were called inactive. Activity calls are given as the source filed them. How the source made its calls: active means growth percent below 10; inactive means the rest.
How the values were obtained:
Assay in all cases: NCI-60 one-dose screen, 48 h (100 = growth as untreated, 0 = no growth, -100 = all killed)
Settings in all cases: 10 µM unless noted
[1] = test system: DU-145 prostate
[2] = test system: K-562 leukemia
[3] = test system: MALME-3M melanoma
[4] = test system: MDA-MB-231 breast
[5] = test system: RXF 393 renal
[6] = test system: SF-268 CNS
[7] = test system: SF-295 CNS
[8] = test system: SF-539 CNS
[9] = test system: UACC-257 melanoma
[10] = test system: M14 melanoma

CCCCc1ccc(C(O)(CCN2CC3CCC(CC3)C2)c2ccccc2)cc1 (stereo not given)
growth [1]: 99.8% | growth [2]: 75.2% | growth [3]: 95.7% | growth [4]: 99.1% | growth [5]: 96.2% | growth [6]: 97.1% | growth [7]: 102% | growth [8]: 101% | growth [9]: 95.2% | growth [10]: 91.7%

Cc1ccc(S(=O)(=O)c2ccc3[nH]c(=O)[nH]c(=O)c3c2)cc1
growth [1]: 107% | growth [2]: 87.2% | growth [3]: 119% | growth [4]: 101% | growth [5]: 114% | growth [6]: 104% | growth [7]: 116% | growth [8]: 101% | growth [9]: 91.5% | growth [10]: 101%

O=c1c2c(=NCCN3CCCC3)cc3c(=O)n(CCCN4CCOCC4)c(=O)c4ccc(c(O)n1CCCN1CCOCC1)c2c4-3
growth [1]: 2.23% (active) | growth [2]: 3.73% (active) | growth [3]: -70.7% (active) | growth [4]: -24.5% (active) | growth [5]: -66.3% (active) | growth [6]: -26.8% (active) | growth [7]: 1.07% (active) | growth [8]: -53.9% (active) | growth [9]: -14.3% (active) | growth [10]: -73.4% (active)

CCOC(=O)c1c(Cl)c2c(n1Cc1cc(OC)cc(OC)c1)-c1oncc1CCC2
growth [1]: 21.5% | growth [2]: 9.73% (active) | growth [3]: 22.6% | growth [4]: 35.5% | growth [5]: 21.7% | growth [6]: 50.5% | growth [7]: 6.63% (active) | growth [8]: 7.36% (active) | growth [9]: 72.4% | growth [10]: 12.7%

O=C1CC2c3cc(-c4cc5ccccc5o4)ccc3CCN2C(=O)N1c1ccccc1 (stereo not given)
growth [1]: 96.5% | growth [2]: 58.4% | growth [3]: 71.6% | growth [4]: 93.3% | growth [5]: 114% | growth [6]: 92.4% | growth [7]: 90% | growth [8]: 106% | growth [9]: 87.8% | growth [10]: 90.7%

Nc1nc2c(s1)CCc1c-2c(Br)n(Cc2ccccc2)c1Br
growth [1]: 109% | growth [2]: 15.4% | growth [3]: 37.8% | growth [4]: 80.9% | growth [5]: 17.9% | growth [6]: 89.1% | growth [7]: 120% | growth [8]: 93.4% | growth [9]: 96.9% | growth [10]: 91.8%

COc1cc(C2CC(=O)Nc3c2ccc2ccccc32)cc(Br)c1OC (stereo not given)
growth [1]: -4.56% (active) | growth [2]: 6.59% (active) | growth [3]: 27.6% | growth [4]: 28.5% | growth [5]: -1.55% (active) | growth [6]: 42.5% | growth [7]: -33.7% (active) | growth [8]: 0.195% (active) | growth [9]: 59.7% | growth [10]: -15.3% (active)

O=C1c2c(c3c4cc(Br)ccc4[nH]c3c3ccc4ccccc4c23)C(=O)N1O
growth [1]: 103% | growth [2]: 71.6% | growth [3]: 126% | growth [4]: 81.7% | growth [5]: 103% | growth [6]: 81.1% | growth [7]: 84.7% | growth [8]: 96.4% | growth [9]: 88.5% | growth [10]: 94.1%

O=C1CCC(N2Cc3c(C#CCCCNC(=O)c4cc5c(o4)C(=O)c4ccccc4C5=O)cccc3C2=O)C(=O)N1 (stereo not given)
growth [1]: -98.1% (active) | growth [2]: 16.2% | growth [3]: -97.6% (active) | growth [4]: -2.23% (active) | growth [5]: -15.4% (active) | growth [6]: -10.1% (active) | growth [7]: -87% (active) | growth [8]: -94.2% (active) | growth [9]: -79% (active) | growth [10]: -87.8% (active)

Cn1c2c(cc(S(=O)(=O)c3ccccc3)c1=O)CCc1c-2cnn1-c1cccc(Cl)c1
growth [1]: 135% | growth [2]: 73.3% | growth [3]: 87.4% | growth [4]: 98.3% | growth [5]: 93.4% | growth [6]: 106% | growth [7]: 80.3% | growth [8]: 83.1% | growth [9]: 79.7% | growth [10]: 98%

COC(=O)C1C2CC3c4[nH]c5cc(OC)ccc5c4CCN3CC2CC(OC2CCCCO2)C1OC (stereo not given)
growth [1]: 111% | growth [2]: 95.2% | growth [3]: 104% | growth [4]: 96.8% | growth [5]: 104% | growth [6]: 101% | growth [7]: 102% | growth [8]: 97.6% | growth [9]: 98.6% | growth [10]: 103%

CCCCCCCC/C=C\CCCCCCCCOc1cccc(CC(=O)NCC[N+]2(C)CCOCC2)c1
growth [1]: 93.6% | growth [2]: 73.4% | growth [3]: 93.3% | growth [4]: 87.2% | growth [5]: 6.07% (active) | growth [6]: 70.2% | growth [7]: 89.1% | growth [8]: 96.2% | growth [9]: 93.6% | growth [10]: 87%

O=C1c2ccccc2C(=O)c2c(Nc3ccc(CCO)cc3)ccc(O)c21
growth [1]: 60.7% | growth [2]: 17.2% | growth [3]: 77.2% | growth [4]: 56.4% | growth [5]: 74.6% | growth [6]: 60.4% | growth [7]: 50.2% | growth [8]: 84.8% | growth [9]: 101% | growth [10]: 80.3%

CCC(=O)Nc1nnc(Cc2ccc(OC)c(OC)c2)s1
growth [1]: -49.6% (active) | growth [2]: 2.4% (active) | growth [3]: -46.3% (active) | growth [4]: 1.66% (active) | growth [5]: -32.9% (active) | growth [6]: -14% (active) | growth [7]: -78.7% (active) | growth [8]: -74.1% (active) | growth [9]: -26.3% (active) | growth [10]: 22.7%

Cc1ccc(S(=O)(=O)N2CCc3ccc(O)c4c3C2Cc2cc(Cl)ccc2-4)cc1 (stereo not given)
growth [1]: 85.5% | growth [2]: 24.7% | growth [3]: 57% | growth [4]: 82.4% | growth [5]: 71% | growth [6]: 61.9% | growth [7]: 84.7% | growth [8]: 58.2% | growth [9]: 63.4% | growth [10]: 68.7%

CCOC(=O)c1[nH]c2cc(Cl)ccc2c1[C@@H](C(=O)NC(C)(C)C)N(CC)C(=O)CCCCC#Cc1cccc2c1CN(C1CCC(=O)NC1=O)C2=O (stereo not given in full)
growth [1]: 32.8% | growth [2]: 17.5% | growth [3]: -12.6% (active) | growth [4]: -50.1% (active) | growth [5]: -1.34% (active) | growth [6]: 25% | growth [7]: -5.32% (active) | growth [8]: 29.6% | growth [9]: 28.4% | growth [10]: 16.9%

O=[N+]([O-])c1cc2c(cc1Br)-c1ccccc1C2
growth [1]: 113% | growth [2]: 95.6% | growth [3]: 110% | growth [4]: 90.8% | growth [5]: 99.5% | growth [6]: 98.1% | growth [7]: 93.4% | growth [8]: 101% | growth [9]: 98.8% | growth [10]: 78.7%

FC(F)(F)Oc1ccc2c(c1)C[C@H]1C[C@@H](c3ccoc3)N2O1
growth [1]: 110% | growth [2]: 91.8% | growth [3]: 109% | growth [4]: 93.9% | growth [5]: 134% | growth [6]: 126% | growth [7]: 91.2% | growth [8]: 93.9% | growth [9]: 87.4% | growth [10]: 117%

CN1CCc2c(Sc3ccc(C(=O)NO)cc3)c3ccccc3n2C1
growth [1]: 36.8% | growth [2]: 28.2% | growth [3]: 42.4% | growth [4]: 8.01% (active) | growth [5]: 52.5% | growth [6]: 35.9% | growth [7]: 40.6% | growth [8]: 17.1% | growth [9]: 14.1% | growth [10]: 38.1%

COc1cc(-c2nc(SC(C)C)nc(Nc3cccc(C)c3)c2C#N)cc(OC)c1OC
growth [1]: 109% | growth [2]: 99.5% | growth [3]: 108% | growth [4]: 99.2% | growth [5]: 127% | growth [6]: 107% | growth [7]: 101% | growth [8]: 107% | growth [9]: 98.9% | growth [10]: 108%

Cc1cc(NS(=O)(=O)c2ccc(NC(=O)COc3ccc(-c4cc5ccccc5[nH]4)cc3)cc2)no1
growth [1]: 18.5% | growth [2]: 6.89% (active) | growth [3]: 47.6% | growth [4]: 18.9% | growth [5]: -24.6% (active) | growth [6]: 27.3% | growth [7]: 8.98% (active) | growth [8]: 6.2% (active) | growth [9]: 56.9% | growth [10]: -15.4% (active)

Cn1cc(C(=O)NCCC(=N)N)cc1NC(=O)CN=C(N)N
growth [1]: 104% | growth [2]: 134% | growth [3]: 106% | growth [4]: 94.1% | growth [5]: 114% | growth [6]: 112% | growth [7]: 110% | growth [8]: 104% | growth [9]: 99.9% | growth [10]: 94.2%

Cc1cccc2c(=O)c3c(sc12)c(NCCNCCO)nc1ccccc13
growth [1]: 27.3% | growth [2]: -65.7% (active) | growth [3]: -42.2% (active) | growth [4]: -15.3% (active) | growth [5]: 38.1% | growth [6]: 56.6% | growth [7]: 65% | growth [8]: 50.6% | growth [9]: 77.8% | growth [10]: -56.4% (active)

COc1cc(-c2nc(SC(C)C)nc(Nc3ccccc3C)c2C#N)cc(OC)c1OC
growth [1]: 113% | growth [2]: 98.6% | growth [3]: 104% | growth [4]: 102% | growth [5]: 120% | growth [6]: 106% | growth [7]: 102% | growth [8]: 103% | growth [9]: 113% | growth [10]: 104%

NS(=O)(=O)c1cc(Br)c2c(c1)S(=O)(=O)NCN2
growth [1]: 108% | growth [2]: 80.6% | growth [3]: 121% | growth [4]: 118% | growth [5]: 174% | growth [6]: 103% | growth [7]: 104% | growth [8]: 101% | growth [9]: 94.5% | growth [10]: 109%

CCCCCCCC/C=C\CCCCCCCCOc1cccc(CC(=O)NCC[N+](C)(C)C)c1
growth [1]: 94.4% | growth [2]: 85.5% | growth [3]: 90.1% | growth [4]: 87.3% | growth [5]: 13.8% | growth [6]: 71.5% | growth [7]: 87.1% | growth [8]: 92.2% | growth [9]: 103% | growth [10]: 75.3%

O=C(CC(O)c1ccccc1)Nc1ccccn1 (stereo not given)
growth [1]: 104% | growth [2]: 84.1% | growth [3]: 94.2% | growth [4]: 104% | growth [5]: 131% | growth [6]: 103% | growth [7]: 108% | growth [8]: 97.6% | growth [9]: 94.9% | growth [10]: 99.7%

— PubChem BioAssay (NCI)
